# Shown is part of a subset that was picked to be rich in hits.
# VHR inh color = blocks the human dual specificity phosphatase VHR1 | recombinant VHR phosphatase, colorimetric substrate read-out | inhibition, % at 20 µM | 50,000 compounds, 0.7% hits | P51452; in the data active = inhibition above about 60%
# Target sequence (P51452 whole entry, looked up): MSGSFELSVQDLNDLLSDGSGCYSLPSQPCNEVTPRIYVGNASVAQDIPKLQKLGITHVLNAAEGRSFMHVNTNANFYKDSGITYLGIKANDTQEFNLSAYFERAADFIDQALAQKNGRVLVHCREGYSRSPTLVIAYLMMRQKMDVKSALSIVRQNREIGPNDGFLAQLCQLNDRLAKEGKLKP
# Hits are given with their value; – = inactive.
SMILES,VHR inh color
CCOC(=O)c1c(NC(=O)c2ccco2)sc2c1CCC(CC)C2 (centres undefined),73
CCOC(=O)c1sc(N/N=C/c2ccccc2O)nc1C,–
CC1=NN(c2ccc(S(N)(=O)=O)cc2)C(=O)/C1=C\c1ccc(-c2cc([N+](=O)[O-])ccc2Cl)o1,–
CCOc1cc(/C=C/c2[nH]c(=O)[nH]c(=O)c2[N+](=O)[O-])ccc1O,–
CCOC(=O)C1=C(O)/C(=C/c2ccccc2)SC1=Nc1ccccc1,–
O=C1NN(c2ccc(Cl)c(Cl)c2)C(=O)/C1=C/c1cccc([N+](=O)[O-])c1,78
CCOC(=O)c1c(NC(=O)C2C3CCC(O3)C2C(=O)O)sc2c1CCC(CC)C2 (centres undefined),–
O=C(/C=C/c1ccc(-c2ccccc2[N+](=O)[O-])o1)NCc1ccccc1,–
CCN1C(=O)/C(=C/c2ccc(N3CCCC3)cc2)C(=O)NC1=S,–
COc1ccc(/C=C2\C(=O)NN(c3ccc(Cl)c(Cl)c3)C2=O)cc1OC,–
O=C1/C(=C\c2ccc(-c3cccc(Cl)c3)o2)SC(=S)N1CCS(=O)(=O)O,91
CCN(CC)c1ccc(NC(=O)c2ccc3ccccc3c2)cc1,–
O=C1/C(=C/C=C/c2ccccc2)SC(=S)N1CCS(=O)(=O)O,85
CC1CCc2c(sc(NC(=O)CCc3ccccc3)c2C(N)=O)C1 (centres undefined),–
NC1=NC(=O)/C(=C\c2ccc(-c3ccccc3Cl)o2)S1,–
N#C/C(=C\NCC(=O)O)C(=O)NCc1ccccc1,–
C=CCN1C(=O)/C(=C/c2ccc(C)cc2)SC1=S,–
Cc1ccc(/C=C2\C(=O)NC(=S)N(c3ccc(Br)cc3C)C2=O)o1,82
CCOc1cc(/C=N/n2cnnc2)cc(Cl)c1OCCOc1cc(C)ccc1C(C)C,110.1
O=C1CCC(=O)N1c1ccc(-c2nc3ccc(N4C(=O)CCC4=O)cc3[nH]2)cc1,–
CCOc1cccc(=O)c2c(C)[nH]c(C)c12,75.3
O=C1OC(Nc2cccc3ccccc23)(c2ccccc2)c2ccccc21 (centres undefined),–
O=C(/C=C/c1ccccc1)NC(=S)Nc1ccc(O)c(-c2nc3ccccc3o2)c1,–
COc1ccc(/C=N/N=c2\sc3ccccc3n2C)c(OC)c1,98
O=C1NC(=O)N(c2ccc(Cl)cc2)C(=O)/C1=C\C=C\c1ccco1,–
SMILES,VHR inh color
CC(/C=C/c1ccccc1)=N\Nc1nnc2c(n1)[nH]c1ccccc12,–
COc1cccc(C(=O)Nc2cccc(-c3cc4ccccc4oc3=O)c2)c1,–
Cc1ccc2oc(-c3ccc(NC(=O)c4ccc(-c5ccc(Cl)cc5)o4)cc3O)nc2c1,–
Cc1ccsc1C=Nc1ccc(Br)cn1,–
COc1ccc(/C=C2\SC(=S)N(CCC(=O)OC3CCCCC3)C2=O)cc1,–
CCOc1cc(C2Nc3cc(C)c(C)cc3NC3=C2C(=O)CC(C)(C)C3)cc([N+](=O)[O-])c1O (centres undefined),117.5
CCOC(=O)c1c(NC(=O)c2ccccc2)sc2c1CCN(Cc1ccccc1)C2,–
O=C1NC(=S)N(c2cccc(Br)c2)C(=O)/C1=C/C=C/c1ccccc1,69
O=C(Nc1ccccc1)c1ccc(-n2cnnn2)cc1,–
CCN1C(=O)/C(=C/c2cccc(OC)c2OC)C(=O)NC1=S,–
COC(=O)C1=C(C)NC(=O)NC1c1ccc(SC)cc1 (centres undefined),–
O=C1NN(c2ccc(Cl)c(Cl)c2)C(=O)/C1=C/c1cc([N+](=O)[O-])ccc1O,–
Cc1ccc(NC(=O)CCOc2ccccc2)c(Br)c1,–
CCOC(=O)C1=NNC(C(=O)c2ccccc2)C1c1ccc(Br)cc1 (centres undefined),–
Fc1ccc(-c2noc(-c3ccc(Br)cc3)n2)cc1,–
O=C(Cn1cc(/C=C2\NC(=O)NC2=O)c2ccccc21)Nc1ccccc1,–
Cc1cc(C)nc(NS(=O)(=O)c2ccc(Nc3nc(-c4sc(N)nc4C)cs3)cc2)n1,67
COc1ccc(/C=C2\C(=O)NC(=S)N(c3ccc(Br)cc3C)C2=O)cc1OC,–
COC(=O)c1c(-c2ccc(Cl)cc2)csc1N,–
COC(=O)c1ccc(/C=C2\C(=O)NC(=S)N(c3ccc(Br)cc3C)C2=O)cc1,–
COc1ccc(N2C(=O)NC(=O)/C(=C/c3cn(CCOc4ccccc4OC)c4ccccc34)C2=O)cc1,–
O=C(O)c1ccc(/C=C2\SC(=S)N(C(Cc3ccccc3)C(=O)O)C2=O)cc1 (centres undefined),–
COc1ccc(Br)cc1C(=O)Nc1cc2nn(-c3ccc(C)cc3)nc2cc1C,–
COc1cc(/C=N/N=c2\sc3ccccc3n2C)ccc1O,–
CCN1C(=O)/C(=C/c2cccn2C)C(=O)NC1=S,66
SMILES,VHR inh color
Cc1cccc(C)c1-n1c(C)cc(/C=N/NC(=O)c2ccncc2)c1C,–
Cc1ccccc1N1C(=O)NC(=O)/C(=C/c2cn(CC(=O)Nc3ccccc3)c3ccccc23)C1=O,85
c1ccc2sc(CCSCCc3nc4ccccc4s3)nc2c1,–
O=C(Nc1ccc([N+](=O)[O-])cc1)C1C(c2ccccc2)=C1c1ccccc1,–
O=C(O)CCCN1C(=O)/C(=C/C=C/c2ccccc2)SC1=S,–
c1ccc(C2=C(c3ccccc3)N3CCN=C3S2)cc1,–
C=CCN1C(=O)NC(=O)C(=Cc2cccn2C)C1=O,–
Cc1cc(C=O)c(C)n1-c1ccc([N+](=O)[O-])cc1,–
COc1cc(C2C3=C(CCCC3=O)OC3=C2C(=O)CCC3)cc(OC)c1OC,–
CCOC(=O)c1sc(NC(=O)c2ccccc2C)nc1C,–
Cc1ccc(-n2c(C)cc(/C=N/NC(=O)c3ccncc3)c2C)cc1C,–
CCOC(=O)c1c(N2C(=O)C=CC2=O)sc2c1CCCC2,–
COc1ccccc1NCN1C(=O)C2CCCCC2C1=O (centres undefined),–
O=C(COc1ccc2ccccc2c1)N1CCN(S(=O)(=O)c2ccc(Cl)cc2)CC1,–
COc1cccc(C2CC(=O)Nc3c2cc(Br)c2ccccc32)c1OC (centres undefined),–
Cc1ccc(O)c(NC(=O)c2cc3n(n2)C(C(F)(F)F)CC(c2ccc(F)cc2)N3)c1 (centres undefined),–
C=CCN1C(=O)/C(=C\c2ccc(OCC(=O)O)c(OC)c2)C(=O)NC1=S,–
Cc1ccc([N+](=O)[O-])cc1NC(=O)C1C2C3CCC(C3)C12 (centres undefined),–
COc1cccc(/C=C/C(=O)c2ccc(F)cc2)c1OC,–
COc1ccc(C2CC(=O)Nc3c2cc(Br)c2ccccc32)cc1OC (centres undefined),67
O=C(O)/C=C\C(=O)Nc1ccc2c(c1)Cc1ccccc1-2,–
O=C(O)C1C2C=CC(C3CC23)C1C(=O)NCc1ccccc1 (centres undefined),–
CC(=O)Nc1ccc(C(=O)CSc2n[nH]c(-c3ccccc3)n2)cc1,–
CC1CN(Cc2ccccn2)CCC1=O (centres undefined),110.9
CCN(CC)c1ccc(NC(=O)S(=O)(=O)c2ccccc2)cc1,–
SMILES,VHR inh color
COc1ccc(C/C(O)=C(\C#N)c2nc3ccccc3[nH]2)cc1,–
CCN1C(=O)/C(=C\c2cc(Cl)ccc2OCc2ccccc2)SC1=S,105
CCN1C(=O)/C(=C\c2ccc(-c3ccccc3Cl)o2)SC1=S,–
NC(=O)c1c(-c2ccc(Cl)cc2)csc1N,67
Cc1cc(/C=N\Nc2ccc([N+](=O)[O-])cn2)c(C)n1-c1ccc(O)cc1,85
O=C(O)CCCCCN1C(=O)C(=O)/C(=C(/O)c2ccccc2)C1c1ccc2c(c1)OCO2 (centres undefined),–

# Assay outcomes: PubChem BioAssay, Sanford-Burnham Center for Chemical Genomics
